Screening data (PubChem)
The list is not random: actives were taken first. Their share in the collection is about 7.5%.
FLuc modulator = inhibits or activates purified firefly luciferase, miR-21 counter-screen | 360,000 tested, 6.9% active | purified FLuc, Km substrates, luminescence inhibition | P08659 | Potency, µM (highest dose often 57.5 µM), most hits filed as inhibitors | AID 588342; note: nearly all actives have a fitted effect of over 55% in size
Target sequence (P08659 whole entry, looked up): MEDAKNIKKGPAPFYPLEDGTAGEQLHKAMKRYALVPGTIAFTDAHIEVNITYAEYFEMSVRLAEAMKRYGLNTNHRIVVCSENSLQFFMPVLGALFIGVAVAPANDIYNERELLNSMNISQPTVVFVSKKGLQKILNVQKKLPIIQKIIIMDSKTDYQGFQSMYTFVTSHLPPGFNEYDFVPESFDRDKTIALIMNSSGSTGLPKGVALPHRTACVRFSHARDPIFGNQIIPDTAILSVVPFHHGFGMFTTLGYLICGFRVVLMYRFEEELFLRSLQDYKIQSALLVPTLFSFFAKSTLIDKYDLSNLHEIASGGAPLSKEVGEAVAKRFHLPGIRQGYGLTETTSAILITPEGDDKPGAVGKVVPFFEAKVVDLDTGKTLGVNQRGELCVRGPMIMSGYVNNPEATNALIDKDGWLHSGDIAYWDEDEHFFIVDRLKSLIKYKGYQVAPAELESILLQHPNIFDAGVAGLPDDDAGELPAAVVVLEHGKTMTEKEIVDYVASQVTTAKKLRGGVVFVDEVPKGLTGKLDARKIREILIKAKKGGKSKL
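Biochemical qHTS of compounds, final roughly 60 µM downward over six points, against 10 nM purified firefly luciferase using Km concentrations of substrates (10 uM D-luciferin, 10 uM ATP) in Tris acetate pH 7.5 buffer; luminescence output.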
NPC1 promoter act = activators of NPC1 promoter; Huh7 NPC1 promoter luciferase reporter, 24 h; Potency, µM (titrated, usually from 9.22 µM), usual class: activators; 320,000 tested, 2.4% active; AID 485313; note: nearly all actives have a fitted effect of over 60% in size
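Readout is luciferase luminescence, reflecting NPC1 promoter activation in stably transfected Huh7 cells after 24 h compound exposure at 37 °C in reduced-serum medium with 10% FBS.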
Rab9 promoter act = Rab9 promoter activation; 320,000 tested, 2.8% active; Huh7 Rab9 promoter-luciferase reporter, luminescence, 24 h; Potency, µM (highest dose often 9.22 µM), hits mostly activators; note: nearly all actives have a fitted effect of over 60% in size
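Stable Rab9-luc Huh7, 1500 cells/well, 2 h settle; cmpd in DMSO, 24 h, 37 °C/5% CO2; luciferase reagent 10 min RT; luminescence.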
ELG1 genotoxic = inducers of genotoxicity in HEK293T ELG1-luciferase cells; HEK293T ELG1-luciferase reporter, luminescence, 16 h; Potency, µM (top dose mostly 46 µM), usual class: activators; 330,000 tested, 1.3% active; AID 504466; note: nearly all actives have a fitted effect of over 60% in size
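HEK293T cells expressing luciferase-tagged ELG1 were exposed to compound or DMSO vehicle for 16 hr at 37 °C and 5% CO2. Luciferase activity was then measured with ONE-Glo after 30 min at room temperature.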
SMN2 splice enh = enhancers of SMN2 splice variant expression; Potency, µM (doses to about 46.1 µM), actives largely listed as activators; HEK293 SMN2-luciferase splicing reporter, luminescence, 30-36 h; 210,000 tested, 2.8% active; note: nearly all actives have a fitted effect of over 55% in size
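HEK293 cells carry an SMN2 minigene-luciferase reporter in which exon 7 inclusion puts luciferase in frame. Cells were seeded at 2000 cells/well, attached for 10-12 hours, then exposed to compounds for 30-36 hours at 37C before ONE-Glo luminescence.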
Luc counter = counter-screen: inhibitors of Kinase-Glo firefly luciferase; Q27757; Kinase-Glo luciferase, ATP luminescence, 8 min; Potency, µM (series often up to 38.3 µM), hits mostly inhibitors; 200,000 tested, 0.28% active; AID 1379; note: nearly all actives have a fitted effect of over 60% in size
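Substrate mix (final 50 mM imidazole pH 7.2, 50 mM KCl, 7 mM MgCl2, 10 uM ATP, 0.01% Tween 20, 0.05% BSA) plus pin-tool compound, then Kinase-Glo detection mix; 8 min ambient, luminescence read.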
Hits are given with their value; i = inactive; ? = inconclusive; nt = not tested or not shown; ! = a repeat was not active; [ ] = dose if it differs, or a comment. Calls come from the whole dose curve; as a rule, active = well fitted curve in the direction sought with a large enough effect; inconclusive = small, poorly fitted or top-dose-only effect, or another doubt; inactive = no such curve, though single readings can be large; an effect the other way counts as inactive or inconclusive.

SMILES | FLuc modulator | NPC1 promoter act | Rab9 promoter act | ELG1 genotoxic | SMN2 splice enh | Luc counter
Cn1cccc1-c1nc2ccc(NC(=O)c3ccccc3)cc2[nH]1 | 15.1µM | i | i | ? | i | i
O=C(N/N=C/c1ccccc1)c1c(O)c2ccccc2[nH]c1=O | ? | 1.8µM | 1.4µM | i | 3.5µM | i
O=C(NNc1nc(-c2ccccc2)cs1)c1ccco1 | ? | i | i | i | i | i
COc1ccc(Nc2nc(-c3cc4cccc(OC)c4oc3=O)cs2)cc1 | i | i | i | i | i | i
CC(C)(C)C(=O)/C=c1\[nH]c(=O)/c(=C\c2ccccc2F)s1 | ? | i | i | i | i | i
CCOc1ccc(Nc2cc3n(c(=O)n2)CCc2cc(OC)c(OC)cc2-3)cc1 | 13µM | i | i[1.84 µM] | ? | nt | nt
Cc1cc(N2CCOCC2)nc2ccc(NC(=O)CCC(=O)N3CCCCC3)cc12 | ? | ? | 4µM | ? | 8.9µM | i
O=C(Oc1coc(CSc2ncccn2)cc1=O)c1ccccc1[N+](=O)[O-] | 6.7µM | i | i | i | i | ?
COc1cccc(N2CC(C(=O)Nc3nnc(SCC(=O)NC4CCCC4)s3)CC2=O)c1 (stereo unspecified) | i | i | i | i | nt | nt
O=C(Cc1ccc(-c2ccccc2)cc1)Nc1ccccc1 | i | i | i | ? | nt | nt
Cn1cccc1-c1nc2ccccc2[nH]1 | 16.9µM | ? | i | ? | nt | nt
COc1ccccc1Nc1nnc(SCC(=O)c2cc(C)n(CC3CCCO3)c2C)s1 (stereo unspecified) | ? | i | i | i | i | i
O=C(N/N=C\c1cccc(Cl)c1)c1ccc(Cn2cccn2)o1 | 12µM | i | i | i | i | i
O=C(N=Nc1c(O)n(Cc2ccccc2)c2ccccc12)c1ccc(O)cc1 | 0.953µM | ? | ? | ? | ? | i
Cc1cccc(CNc2ncnc3ccc(-c4cccc(C#N)c4)cc23)c1 | nt | nt | nt | nt | i | i
O=C(CSc1nccn1Cc1ccc(Cl)cc1)NC1CCCC1 | i | nt | nt | nt | nt | nt
CC(C)(C)C(=O)N1CCN(c2ccc(NC(=O)c3ccco3)cc2)CC1 | i | i | i | i | nt | nt
CC1CCC(NC(=O)C2(C)Cc3ccccc3C(=O)N2Cc2ccc(Cl)cc2)CC1 (stereo unspecified) | i | nt | nt | nt | i | nt
Cc1ccc(NC(=O)Cn2nnc3ccccc32)cc1 | 17µM | ? | 3.5µM | ? | nt | i
Cc1ccc(NC(=O)c2sc(N)nc2C)cc1 | 21µM | 2.5µM | 2.2µM | 21µM | nt | nt
O=C(Nc1ccccc1C(=O)NC1CC1)c1ccccc1 | i | i | i | i | nt | nt
O=C(NC(=S)Nc1ccc(Cl)cc1)c1ccccc1 | 11µM | ? | ? | i | nt | nt
CCOc1ccc(NC(=O)CSc2ccc(-c3ccccn3)nn2)cc1 | i | i | i | i | nt | nt
O=C(CSc1nc2ccccc2[nH]1)Nc1ccc2c(c1)OCCO2 | 8.49µM | i | ? | i | i | i
O=C(CSc1nc2ccccc2[nH]1)NCc1ccco1 | i | i | i | ? | i | i
SMILES | FLuc modulator | NPC1 promoter act | Rab9 promoter act | ELG1 genotoxic | SMN2 splice enh | Luc counter
C/C(CC(=O)Nc1ccccn1)=N\NC(=O)c1ccccc1 | i | i | i | i | ? | i
Cc1nc2ccn(Cc3cccnc3)c(=O)c2cc1C(=O)NCc1ccc(Cl)cc1 | i | nt | nt | nt | nt | nt
CC(C)(C)C(=O)NC(=S)Nc1sc2c(c1C(N)=O)CCC2 | 4.8µM | ? | ? | i | 10µM | i
CN1CCN(C(=O)/C=C\c2ccc(Cl)cc2)CC1 | i | i | i | i | i | i
Clc1ccc(-c2nnc3sc(-c4ccccn4)nn23)cc1 | i | i | i | i | i | i
NNC(=O)c1cc2c(s1)CCCCCC2 | ? | i | i | i | i | i
CC[C@H](C)C(=O)O[C@H]1C[C@@H](C)C=C2C=C[C@H](C)[C@H](CC[C@@H]3C[C@@H](O)CC(=O)O3)[C@H]21 | i | i | i | i | 16µM! | i
CC(C)(C)c1nnc(NC(=O)c2ccc3c(c2)OCO3)s1 | 6.7µM | 2µM | 2.5µM | ? | nt | nt
CCN(CC)c1cc(C)c2cc(NC(=O)/C=C/c3ccc(C)cc3)ccc2n1 | i | nt | nt | nt | i | nt
Cc1cccc(C)c1N1CCN(C(=O)Nc2ccc3c(c2)OCCO3)CC1 | 9.53µM | ? | ? | i | i | i
O=C(Nc1ccc(Cl)cc1)C1=Cc2cc(Cl)ccc2OC1 | i[2.3 µM] | i | i | i | i | i
Cc1ccc(C2C(=O)N(C3CCCCCC3)CC(=O)N2C(C)C)cc1 (stereo unspecified) | i | nt | nt | nt | nt | nt
Cc1ccc2cc3c(nc2c1)OCC3 | i | i | i | i | nt | nt
c1ccc(-c2nc(-c3ccc(-c4ccon4)s3)no2)cc1 | 1.2µM | 1.12µM | 1.41µM | ? | nt | nt
O=C(CCN1C(=O)c2ccccc2C1=O)Nc1nc2ccccc2s1 | 19µM | i | i | i | i | i
CCN1CCN(CCCNC(=O)C2CCCN(c3nc4c(C)cc(C)cc4s3)C2)CC1 (stereo unspecified) | 16.9µM | i | i | ? | nt | nt
COC(=O)CSCc1nc(-c2ccc(C(=O)OC)cc2)oc1C | i | nt | nt | nt | nt | nt
O=C1NC(=Nc2ccccc2)S/C1=C\C=C\c1ccco1 | 19µM | i | i | ? | 14µM | i
Cc1nn(-c2ccccc2)c(C)c1/C=N/Nc1nc2ccccc2[nH]1 | 0.85µM | 0.71µM | 0.5µM | 5.2µM | 3.2µM | 10µM
COc1ccc(-c2nc3ccccc3s2)cc1NC(=O)c1cccc(F)c1 | i | nt | nt | nt | nt | nt
COC(=O)c1ccc(NC(=O)c2ccccc2NS(C)(=O)=O)cc1 | 12µM | i | i | i | i | i
COc1ccc(S(=O)(=O)Nc2cc(-c3cn4ccc(C)cc4n3)ccc2C)cc1OC | 15.1µM | nt | nt | nt | i | nt
Cc1cccc(NC(=O)c2ccc3c(c2)OCCO3)c1C | 15.1µM | i | 3.16µM | ? | nt | nt
CCn1c(C)c(C)c2cc(C(=O)NCc3ccc(OC)cc3OC)ccc21 | i | nt | nt | nt | nt | nt
Cc1ccc2nc(/C(C#N)=C/c3cccc(Br)c3)[nH]c2c1 | ? | nt | nt | nt | i | nt
SMILES | FLuc modulator | NPC1 promoter act | Rab9 promoter act | ELG1 genotoxic | SMN2 splice enh | Luc counter
Cc1ccc(NC(=O)/C=C/c2cccc([N+](=O)[O-])c2)nc1 | i | i | i | i | i | i
COc1ccc(/C=C/C(=O)NC(=S)Nc2ccc(Br)cn2)cc1 | i | i | i | i | nt | nt
O=C(OCc1cc(=O)n2nc(-c3cccs3)sc2n1)c1ccccc1 | i | nt | nt | nt | nt | nt
O=C(O)CSc1cc(C(=O)c2cc(F)ccc2O)cn2c(=O)c3c(-c4ccccc4)csc3nc12 | 26.9µM | i | i | i | nt | nt
O=C1NC(=Nc2ccccc2)S/C1=C/c1cccnc1 | ? | i | i | i | i | i
CCCC(=O)Nc1cccc(-c2nc3ccccc3c(=O)o2)c1 | 1.3µM | i | i | i | nt | i
O=C(NCC(c1ccc2c(c1)OCO2)N1CCN(c2ccccc2)CC1)c1ccc(F)c(F)c1 (stereo unspecified) | i | nt | nt | nt | nt | nt
Cc1cc(C(=O)Nc2ccc3ccccc3c2)oc1C | 2.1µM | 0.63µM | 0.79µM | 9.2µM | nt | nt
COc1ccccc1C(O)Cc1nc2ccccc2n1C (stereo unspecified) | ? | i | ? | ? | i | i
Cc1ccn2c(c1)nc(=S)n2C(=O)c1ccccc1 | 0.135µM | 0.398µM | 0.251µM | ? | 0.501µM | ?
Cc1ccc(NC2=C(CC(=O)O)C(c3ccc(F)cc3)N(c3ccc(C)cc3)C2=O)cc1 (stereo unspecified) | ? | nt | nt | nt | i | nt
Cc1ccc(CSc2nc3ccc(NC(=O)COc4ccccc4F)cc3s2)cc1 | i | nt | nt | nt | nt | nt
